For orientation: inhibition means the drop in the measured response relative to a control, in per cent.

Screen size: about 360,000 compounds; about 7,300 (2%) were called active. Shown is part of a subset that was picked to be rich in actives. A number with no mark means an inactive call. Cut-off read from the data, not from the text of the source: active = inhibition above about 50%; inactive = the rest.

The experiment is described as follows: inhibitors of TWEAK-Fn14 signaling, primary screen, luciferase reporter cells, uHTS (AID 1159606). The note with it: TWEAK-stimulated Fn14 reporter cells, luciferase luminescence, 8 h; at 10 µM; active compounds read high. (Reporter assays use an easily measured gene product as a stand-in for the process of interest.)
Regarding `Cc1oc2c(C)c3oc(=O)c(CC(=O)N[C@@H](CC(C)C)C(=O)N[C@@H](Cc4ccccc4)C(=O)O)c(C)c3cc2c1C`, the inhibition was -9.29%.

With `COc1ccc(NC(=O)C2Cc3c(-c4ccc(Cl)cc4)ccnc3O2)cc1` (configuration not stated), the inhibition is 6.65%.

With `COc1ccc(OC)c(C(=O)c2coc3ccc(OC)cc23)c1`, the inhibition is 67.6% (active).

Turning to `Cc1ccc(N(CC(=O)Nc2cc(C)cc(C)c2)S(=O)(=O)c2cccc3nonc23)cc1`, the inhibition was 9.38%.

On to `CC1COc2ccccc2N1C(=O)c1ccc(F)cc1` (configuration not stated), for which the inhibition was 0.29%.

Take `O=C(Cn1nnc2ccccc2c1=O)Nc1cc(C(F)(F)F)ccc1N1CCOCC1`: the inhibition is 1.74%.

On to `CCN1/C(=C\c2ccc3ccccc3[n+]2CC)Sc2cc(C)ccc21`, for which the inhibition was 57.2% (active).

As to `CCN1CCN(C(=O)C2(NC(=O)Nc3cccc(F)c3)CCCCC2)CC1`, the inhibition is 6.11%.

In the case of `O=C(Nc1ccc2c(c1)OCCO2)C(C1CC1)N1CCC(Cc2ccccc2)CC1` (configuration not stated), the inhibition is -6.47%.

On to `COc1ccc(-c2csc(Nc3ccccn3)n2)cc1`, for which the inhibition is 68.4% (active).

As to `COC(=O)C1(C(=O)OC)C/C=C\CN(S(=O)(=O)c2ccccc2[N+](=O)[O-])CCC1`, the inhibition is -4.25%.

Take `O=C(CSc1ncnc2scc(-c3ccccc3)c12)NCc1ccc2c(c1)OCO2`: the inhibition was 27.4%.

As to `CCOc1ccc(CCN2C(=O)C(=O)N([C@@H](Cc3ccc(O)cc3)CN3CCC[C@H]3CN3C(=O)C(=O)NC[C@@H]3CC(C)C)C[C@@H]2Cc2ccccc2)cc1`, the inhibition is 20.7%.

For `CCCCn1nnnc1C(c1cc2ccccc2o1)N(C)Cc1ccc(Cl)c(Cl)c1` (configuration not stated), the inhibition is -0.38%.

As to `CSc1nnc(NC(=O)c2nc(S(=O)(=O)Cc3ccc(C)cc3)ncc2Cl)s1`, the inhibition was 92% (active).

Consider `CCC1(c2ccccc2)NC(=O)N(CC(=O)c2ccc3c(c2)OCO3)C1=O` (configuration not stated), for which the inhibition was 1.98%.

Turning to `CC(C)CC(=O)N1CCN(Cc2ccccc2Br)CC1`, the inhibition was -11.1%.

With `CC(C)CN(C(=O)c1cccc(S(=O)(=O)N2CCCCC2)c1)C1CCS(=O)(=O)C1` (configuration not stated), the inhibition is -4.27%.

With `Cc1noc(C)c1C(=O)N(CC(=O)NC1CCCC1)Cc1ccccc1F`, the inhibition is -13.7%.

Regarding `COc1ccc(Nc2ncc(F)c(N3CCOCC3)n2)cc1`, the inhibition was 60.1% (active).

Consider `CCCCCCCCCCOC(=O)Cn1c(COc2ccc(C)cc2)[n+](C)c2ccccc21`, for which the inhibition is 76.3% (active).

Regarding `O=C(O)C(=Cc1ccc([N+](=O)[O-])cc1)CCc1ccccc1`, the inhibition is -10.9%.

Turning to `C[C@H](CO)N1C[C@H](C)[C@@H](CN(C)Cc2ccc3c(c2)OCO3)OCc2cnnn2CCCC1=O`, the inhibition was -16.3%.

For the compound `O=C(Nc1ccc2c(c1)OCCO2)c1ccc(Cl)c(S(=O)(=O)N2CCCCC2)c1`, the inhibition was 56.7% (active).

Turning to `COC(=O)c1ccc2nc(-c3ccccc3)c(Cc3ccc(OC)cc3C)n2c1`, the inhibition was -3.6%.

Take `CC(NC(=O)COC(=O)Cn1cc(C(F)(F)F)ccc1=O)c1ccccc1` (configuration not stated): the inhibition was 19.7%.

Consider `Clc1cccc(Cc2c(-c3cccc(Cl)c3)nc3ccc(Cl)cn23)c1`, for which the inhibition is -8.97%.

Consider `CNC(=O)C1CCN(S(=O)(=O)c2c(C)noc2/C=C/c2cccc(C)c2)CC1`, for which the inhibition was -21.5%.

As for `O=c1oc2ccccc2cc1-c1csc(Nc2ccc(O)cc2)n1`, the inhibition was 82.7% (active).

Regarding `CSCCC(NC(=O)C1CCC(C)CC1)C(=O)NCc1ccco1` (configuration not stated), the inhibition was -2.99%.

Consider `Cc1ccsc1C(=O)OCC(=O)NCCc1ccccc1`, for which the inhibition was -22.4%.

With `CCCCn1c(N)c(N(CCOC)C(=O)CSCC(=O)Nc2cccc(C)c2)c(=O)[nH]c1=O`, the inhibition is 4.51%.

As to `O=C(NCC(=O)N1CCN(c2ccccc2O)CC1)c1ccc2ccccc2c1`, the inhibition was -22.9%.

As for `CCCOc1ccc(F)cc1-c1cc(C(=O)Nc2ccc(F)c(Cl)c2)[nH]n1`, the inhibition is 76.2% (active).

For the compound `CCCCC[C@H](C)N1C[C@@H](COCc2ccccc2)Oc2cc(N3CC[C@@H](N(C)C)C3)ccc2S1(=O)=O`, the inhibition is -25%.

As for `C#Cc1ccc([C@@H]2C=C(C(=O)O)O[C@H](OCCCCO)C2)cc1`, the inhibition is -4.22%.

With `O=C(c1[nH]ncc1-c1ccc(Cl)cc1)C1CO1` (configuration not stated), the inhibition was 66.5% (active).

Consider `CCCCC(O)C1=C[N+](=O)CC=C1` (configuration not stated), for which the inhibition is 39.5%.

Regarding `Cc1ccc(C2=NN(C(=O)CSc3nc(N)cc(N)n3)C(c3ccco3)C2)cc1` (configuration not stated), the inhibition is 9.43%.

For the compound `Cc1ccc(NC2CCCN(C(=O)CCC3(C)CC3)C2)cc1C` (configuration not stated), the inhibition was -13.8%.

On to `CCC1(CC)NC(=O)N(CC(=O)OCC(=O)c2cc(C)c(C)cc2C)C1=O`, for which the inhibition was -7.64%.

With `OCCCNc1nccc(-c2cc(Nc3cccc(Cl)c3)ncn2)n1`, the inhibition was 97.3% (active).

Take `CCCCn1nnnc1C1(C)CCC(=O)N1Cc1ccc(OC)c(OC)c1` (configuration not stated): the inhibition was 2.84%.

As to `OCCNCCOc1ccc(Cl)c(Cl)c1`, the inhibition was 5.07%.

As for `CCCNS(=O)(=O)c1ccc(CCC(=O)NCc2cccnc2)cc1`, the inhibition is 6.9%.

As to `CCCC(NC(=O)c1ccco1)c1nc2ccccc2[nH]1` (configuration not stated), the inhibition is 19.6%.

Regarding `O=C1c2ccccc2C(=O)N1CC1c2ccccc2CCN1S(=O)(=O)c1ccccc1` (configuration not stated), the inhibition was 4.13%.

Regarding `COc1cc(/C=C(/NC(=O)c2ccc(Cl)cc2Cl)C(=O)O)cc(OC)c1OC`, the inhibition is 15.3%.

Consider `CCCc1cc(=O)oc2c(C)c(OC(C)C(=O)NCC(O)c3ccccc3)ccc12` (configuration not stated), for which the inhibition was -28.2%.

As to `Cc1cc(C)cc(OCC(=O)O/N=C(\N)Cc2ccc([N+](=O)[O-])cc2)c1`, the inhibition was -9.61%.

Consider `CCOC(=O)C1=C(NC(=S)NC(=O)c2ccccc2)c2ccccc2CC1(C)C`, for which the inhibition is 4.16%.

Turning to `C=CCN(CC=C)S(=O)(=O)c1ccc(C(=O)Nc2nc3c(s2)CCc2ccccc2-3)cc1`, the inhibition was -34.3%.

As to `CC(NC(=O)COC(=O)c1ccc(Cl)cc1O)c1ccc(F)cc1` (configuration not stated), the inhibition is -8.36%.

`C=CCOc1ccc(/C=C2\SC(=S)N(CCC(=O)O)C2=O)cc1`: the inhibition is 90% (active).

On to `O=c1c2c(nc3nc[nH]n13)CCC2`, for which the inhibition was 1.33%.

As to `C=CCOC(=O)C1=C(C)NC(C)=C(C(=O)OCC=C)C1c1cccs1`, the inhibition was 20.3%.

`COc1cccc(CNC(=O)[C@@H]2CCCN2C(=O)[C@@H]2CCCN2C(=O)c2ccccc2)c1`: the inhibition was 17.3%.

With `O=C(NCC(c1cccs1)N1CCOCC1)c1cc(Cl)ccc1[N+](=O)[O-]` (configuration not stated), the inhibition is 7.3%.

As for `CCOc1ccccc1-c1cc(C(=O)N2CCOCC2)c2ccccc2n1`, the inhibition is -5.73%.

Take `CCOC(=O)c1c(C)[nH]c2c1-c1ccccc1C(=O)C2=O`: the inhibition was 101% (active).

For the compound `O=C(NC1CCN(S(=O)(=O)c2ccc(F)cc2)CC1)c1ccccc1`, the inhibition was -13.3%.

Turning to `CC(C)Nc1ccc(-n2nc3ccccc3[n+]2[O-])cc1`, the inhibition was 62.4% (active).

With `Cc1cc(C(=O)COc2ccccc2[N+](=O)[O-])c(C)n1-c1cccc(S(=O)(=O)N2CCOCC2)c1`, the inhibition is 82.7% (active).

As for `COCCCNC(=O)CCc1nc2cccnc2n1Cc1ccc(OC)cc1`, the inhibition was 16.3%.

As to `CCOc1ccc(C(=O)NC(=S)Nc2ccc(N3CCOCC3)c(Cl)c2)cc1[N+](=O)[O-]`, the inhibition is 62.8% (active).

`COc1ccccc1N1CCN(C(=O)CCS(=O)(=O)c2ccc3c(c2)NC(=O)C(C)S3)CC1` (configuration not stated): the inhibition is 21.7%.

On to `CCOc1ccc(S(=O)(=O)N2CCN=C2Cc2ccccc2)cc1C`, for which the inhibition was -1.14%.

As to `COc1cccc(/C=N/Nc2cc(C)nc(-c3ccccc3O)n2)c1O`, the inhibition is 59% (active).

For the compound `Cc1ccc(S(=O)(=O)CCC(=O)Nc2nnc(CC(C)C)s2)cc1`, the inhibition was -1.46%.

With `O=C(COC(=O)c1ccccc1)c1ccc2c(c1)OCCO2`, the inhibition is 77.6% (active).

Turning to `COc1ccc2c(c1)c(=Cc1ccc(N(C)C)cc1)c1cc(-c3ccccc3)[n+](C)n12`, the inhibition is 100% (active).

In the case of `CCOC(=O)C1CCCN(C(=O)COc2ccc(N(C)S(=O)(=O)c3ccc(C)cc3)cc2)C1` (configuration not stated), the inhibition was 9.89%.

With `CN(c1ccccc1)S(=O)(=O)c1cc(C(=O)N2CCN(c3ncccn3)CC2)ccc1Cl`, the inhibition is -62.5%.

As to `Cc1ccc(S(=O)(=O)N2CCC(=O)N([C@H](COCc3ccccc3)Cc3ccccc3)CC2)cc1`, the inhibition was 1.7%.

Consider `O=C(c1c(Cl)cccc1Cl)N1CCN(c2cccc3[nH]ccc23)CC1`, for which the inhibition is -30.3%.

For the compound `COc1cccc(C(=O)N/N=C(\C)c2cccc(NC(=O)c3ccc(F)cc3)c2)c1OC`, the inhibition is -20%.

With `COc1ccc(NC(=O)C(Br)C(C)C)cc1` (configuration not stated), the inhibition was -6.35%.

For `C=CCNc1nnc(SCC(=O)N2CCCCC2)c2ccccc12`, the inhibition is 16.3%.

On to `CC(=O)Nc1ccc(NS(=O)(=O)c2ccc3c(c2)NC(=O)CC(=O)N3)cc1`, for which the inhibition was 10.3%.

On to `Nc1ccccc1/C=N\N=C/c1ccccc1N`, for which the inhibition was -29.4%.

Turning to `COc1ccc(C(=O)NCC[N+](C)(C)C)cc1`, the inhibition is 7.64%.

On to `O=C(Nc1ccc2c(c1)OCCO2)C1CCCC1`, for which the inhibition is 92.4% (active).

Regarding `COc1ccc(CCNC(=O)c2ccccc2-c2ccccc2C(=O)O)cc1OC`, the inhibition was 4.96%.

With `Cc1ccc(-c2nc3ccc(Cl)cn3c2Cc2ccccc2)cc1`, the inhibition was -22%.

With `O=C(Cc1ccccc1)NNC1CC(=O)N(c2ccc(Br)cc2)C1=O` (configuration not stated), the inhibition is 12.9%.

For the compound `N#CCSc1nc(-c2ccccc2)nc2ccc(F)cc12`, the inhibition is 85.4% (active).

For the compound `CCC1NC(=O)c2cccnc2-n2c1nc1ccc(C)cc1c2=O` (configuration not stated), the inhibition was -40.1%.

For `O=C(CSc1ccccc1F)NC1CCS(=O)(=O)C1` (configuration not stated), the inhibition is 2.35%.

With `Cc1ccsc1C(=O)OCC(=O)c1cc(C)n(CC2CCCO2)c1C` (configuration not stated), the inhibition was 103% (active).

Turning to `COc1cccc(NC(=O)c2ccc3c(SCC(=O)O)c4c(nc3c2)CCCC4)c1`, the inhibition was -6.4%.

For the compound `Cn1c(N)c(C(=O)COC(=O)c2ccccc2NCc2ccco2)c(=O)n(C)c1=O`, the inhibition was 22.6%.

Consider `CCOC1CCCCC1NS(=O)(=O)c1ccc(Cl)cc1` (configuration not stated), for which the inhibition is 23.1%.

Turning to `C/C(=N\NC(=O)c1ccc(C)cc1)C1C(=O)c2ccccc2C1=O`, the inhibition was -2.62%.

Take `CC(C)(C)Oc1ccccc1Nc1nc(NCCO)nc(N2CCCC2)n1`: the inhibition was -8.68%.

`C=CC1=C(C(=O)O)N2C(=O)[C@@H](NC(=O)/C(=N\OCC(=O)O)c3csc(N)n3)[C@H]2SC1`: the inhibition is 14.2%.

Consider `Cc1ccc(Sc2ccc(NC(=O)c3ccc(F)cc3)cc2C#N)cc1`, for which the inhibition was -7.53%.

As to `CC(=O)c1c(C)n(-c2ccc(C)cc2)c2ccc(O)cc12`, the inhibition was 15.6%.

Values taken from PubChem BioAssay AID1159606 (Sanford-Burnham Center for Chemical Genomics, 2016).
